Assay outcomes as filed in PubChem.
Hits are enriched below; roughly 4.4% of the tested compounds scored in any of these assays.
tim10-1 inh = tim10-1 yeast growth inhibition. inhibition, % at 20 µM. S. cerevisiae tim10-1 ts strain growth, BacTiter-Glo, 24 h. 330,000 compounds, 2.2% hits;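 active = inhibition of at least 40%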;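 note: mutant grown at 25 °C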
PfHsp90 set2 = growth inhibition of yeast expressing Plasmodium Hsp90 | S. cerevisiae expressing PfHsp90, BacTiter-Glo ATP, 48 h; yeast lacking PDR1 and PDR3 efflux regulators | inhibition, % at 9.4 µM | 310,000 compounds, 0.32% hits | AID 504621;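 active = every replicate shows inhibition above about 80%, whatever the replicate mean, limit read from the data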
tim23-1 inh = inhibits growth of tim23-1 mutant yeast | S. cerevisiae tim23-1 growth, BacTiter-Glo luminescence, 24 h | inhibition, % at 20 µM | 330,000 compounds, 1.3% hits | AID 463212;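 active = growth inhibition of the mutant yeast at or above 50%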;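 note: temperature-sensitive mutant grown at 25 °C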
SKKanGAS inh = blocks kanamycin growth of S. pyogenes SKKanGAS strain; 300,000 compounds, 1.3% hits; BacTiter-Glo, 6 h; inhibition, % at 7.5 µM;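 active = mean replicate score, as percent of positive control median, at least 50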;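 note: strain carries kanamycin resistance gene driven by streptokinase promoter and grows in 40 µg/ml kanamycin; loss of luminescence reflects streptokinase promoter inhibition or plain growth inhibition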
TIM10 inh = inhibits growth of TIM10 yeast strain; inhibition, % at 10 µM; 330,000 compounds, 1.4% hits; S. cerevisiae TIM10 strain growth, BacTiter-Glo luminescence, 24 h;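 active = inhibition of 40% or more at the single tested concentration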;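 note: wild-type TIM10 isogenic control strain grown at permissive 25 °C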
tim10-1 conf = tim10-1 yeast growth inhibition, confirmed. shares compounds with tim10-1 inh. S. cerevisiae tim10-1 ts strain growth, BacTiter-Glo, 24 h. inhibition, % at 20 µM. 7,400 compounds, 56% hits. AID 463213;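 active = inhibition of yeast growth at or above a set limit in either of two repeat tests at 20 µM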;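 note: tim10-1 mutant grown at permissive 25 °C to find synthetic lethal compounds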
TIM10 conf = TIM10 yeast growth inhibition, confirmed; shares compounds with TIM10 inh; S. cerevisiae tim10 strain growth, BacTiter-Glo luminescence, 24 h; inhibition, % at 10 µM; 4,600 compounds, 63% hits;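 active = inhibition of yeast growth at or above a set limit in either of two replicates at 10 µM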; note: this counterscreen used the strain with wild-type TIM10
Large screens that a line does not name were inactive (follow-up assays come after a bar, where shown).

COc1ccc(NC(=O)COC(=O)/C=C/C(=O)OCC(=O)Nc2ccc(OC)c(Cl)c2)cc1Cl	none
COc1cccc(O)c1CN1CCC(n2nccc2NC(=O)c2ccc3c(c2)OCO3)CC1	none
O=C(c1nnsc1S(=O)(=O)c1ccc(Cl)cc1)N1CCOCC1	none
O=Nc1c2nc3ccccc3n(O)c-2c2ccccc12	tim10-1 inh 84, TIM10 inh 75 (no result: PfHsp90 set2) | tim10-1 conf 83 | TIM10 conf 71
CCc1ccc(S(=O)(=O)N2CCN(C(=O)C3CCN(C(C)=O)CC3)CC2)cc1	none
Cc1ccc2cc(C)c(N3CCN(c4ccccn4)CC3)nc2c1	tim10-1 inh 53, TIM10 inh 43 | tim10-1 conf 34 | TIM10 conf 38
CN(C)c1ccc(/C=N/NC(=S)NCc2ccccc2)cc1	tim10-1 inh 43, TIM10 inh 55 (no result: PfHsp90 set2) | tim10-1 conf 32 | TIM10 conf 44
S=C(NCCSCc1ccc(Cl)c(Cl)c1)Nc1ccccc1	tim10-1 inh 54, SKKanGAS inh 52, TIM10 inh 45 | tim10-1 conf inactive | TIM10 conf inactive
CCn1c(=O)c(C(=O)Nc2ccccc2C)c(O)c2ccccc21	none
Cc1nnc(NC(=O)c2cccc(F)c2)s1	none
CC(C1CC1)N(C(=O)c1ccccc1O)c1ccccc1 (stereo not drawn)	none (no result: PfHsp90 set2) | tim10-1 conf inactive
Cc1cc(=O)c(C(=O)O)c(C)n1-c1ccccc1	none (no result: tim10-1 inh, tim23-1 inh, SKKanGAS inh, TIM10 inh)
Cc1cc[n+](C2=C([O-])c3ccccc3C(=O)/C2=N\S(=O)(=O)c2cccs2)cc1C	none
O=c1c(O)c(-c2cccs2)oc2ccccc12	tim10-1 inh 42, SKKanGAS inh 76, TIM10 inh 65 | tim10-1 conf 35 | TIM10 conf 71
O=C(Nc1ccc(Cl)c(Cl)c1)OCc1cccnc1	tim10-1 inh 50, TIM10 inh 44 | tim10-1 conf 47 | TIM10 conf 30
COc1ccccc1N1CCN(C(=O)/C=C/c2c(Cl)nc3ccccn23)CC1	tim10-1 inh 59, SKKanGAS inh 69, TIM10 inh 42 | tim10-1 conf 51 | TIM10 conf 36
COc1ccc(/C=C2/CCc3ccccc3C2=O)cc1CN1CCOCC1	none
Cc1ccc(-n2nc(C)c3c2C(Br)C(C)(C)CC3=O)nc1 (stereo not drawn)	none (no result: tim10-1 inh, tim23-1 inh, SKKanGAS inh, TIM10 inh)
O=C(Oc1ccc2c(=O)c(Oc3ccc4ccccc4c3)coc2c1)c1cccnc1	none
COc1cccc(/C=c2\sc3nc(-c4cccs4)nn3c2=O)c1OC	tim10-1 inh 42, TIM10 inh 51 | tim10-1 conf 33 | TIM10 conf inactive
Cc1cc(-c2ccccc2)c2ccc(NC(=O)C(C)(C)C)nc2n1	none
COc1ccc(S(=O)(=O)Nc2c(C)n(C)n(-c3ccccc3)c2=O)cc1C(=O)O	none
COc1ccccc1C(=O)CSc1ccccn1	none
COc1cccc(-c2[nH]nc3c2C(c2ccc(C)o2)C(C#N)=C(N)O3)c1 (stereo not drawn)	tim10-1 inh 45, TIM10 inh 52 (no result: PfHsp90 set2) | tim10-1 conf inactive | TIM10 conf inactive
O=C(O)c1cccc(N/N=C/c2cn(-c3ccccc3)nc2-c2cccs2)c1	tim10-1 inh 47, TIM10 inh 61 | tim10-1 conf 59 | TIM10 conf 65
Cc1cccc(NC(=O)CCNS(=O)(=O)c2cc(Br)cnc2N)c1C	none
Cc1cc(C)c[n+](C2=C([O-])c3ccccc3C(=O)/C2=N\S(=O)(=O)c2cccs2)c1	SKKanGAS inh inconclusive
CCOC(=O)c1sc(NC(=S)NC(=O)CC(C)C)cc1C	tim10-1 inh 53, TIM10 inh 58 | tim10-1 conf 42 | TIM10 conf 51
S=C(NCCSCc1ccc(Cl)cc1Cl)Nc1ccccc1	tim10-1 inh 48, SKKanGAS inh 56, TIM10 inh 59 | tim10-1 conf 45 | TIM10 conf 53
CCOC(=O)c1c(C2COc3ccccc3O2)csc1NC(=O)c1ccccc1 (stereo not drawn)	none
O=C(COC(=O)CC1CCCC1)Nc1ccccc1[N+](=O)[O-]	none (no result: SKKanGAS inh)
COc1cc(S(=O)(=O)N2CCn3cccc3C2C)ccc1NC(C)=O (stereo not drawn)	none (no result: SKKanGAS inh)
O=[N+]([O-])c1cc(S(=O)(=O)C(F)(F)F)ccc1Sc1nc2ccccc2s1	tim10-1 inh 45.2, PfHsp90 set2 108.5, SKKanGAS inh 89.3, TIM10 inh 54.7 | tim10-1 conf 73.8 | TIM10 conf 75.2
O=C(/C=C/c1ccc2ccccc2n1)c1cc(Cl)ccc1O	tim10-1 inh 54, TIM10 inh 54 | tim10-1 conf 37 | TIM10 conf 36
Cc1ccc2cc(/C=C(\C#N)C(N)=O)c(N3CCCCC3)nc2c1	tim10-1 inh 41.6, TIM10 inh 46.1 | tim10-1 conf inactive | TIM10 conf 33.7
C[n+]1c2n(c3ccccc31)N=C(c1ccc(Br)cc1)CS2	tim10-1 inh 44, TIM10 inh 43 (no result: PfHsp90 set2) | tim10-1 conf 44 | TIM10 conf 32
COc1ccc(NCc2nnc(SCc3ccc(Cl)cc3)n2-c2ccccc2)cc1	tim10-1 inh 52, TIM10 inh 54 | tim10-1 conf 39 | TIM10 conf inactive
Cc1ccc(F)c([C@H]2[C@H]3C=CC[C@@H](C)[C@@H]3C(=O)N2Cc2ccccc2)c1	tim10-1 inh 50, TIM10 inh 45 | tim10-1 conf inactive | TIM10 conf 35
O=[N+]([O-])c1nn(-c2ccc3c(c2)OCCO3)n(O)c1=NC1CCCC1	tim10-1 inh 55.2, TIM10 inh 58.2 (no result: PfHsp90 set2) | tim10-1 conf 47.1 | TIM10 conf 41.4
Cc1ccc(-c2nnnn2-c2ccc(C)cc2)cc1	none
OC(CNCC(c1ccc(Cl)cc1Cl)c1c[nH]c2ccccc12)c1ccccc1 (stereo not drawn)	tim10-1 inh 54, SKKanGAS inh 80, TIM10 inh 59 (no result: PfHsp90 set2) | tim10-1 conf inactive | TIM10 conf 61
CCCc1cc(=O)oc2c(C)c(OCC(=O)NCCCN3CCOCC3)ccc12	none
CO[C@@]12[C@@H]3N[C@@H]3CN1C1=C(C(=O)C(N)=C(C)C1=O)[C@@H]2COC(N)=O	none (no result: tim10-1 inh, tim23-1 inh, SKKanGAS inh, TIM10 inh)
CCOC(=O)CC(=O)CSc1ccc2nnc(-c3cccc(F)c3)n2n1	none
COCC(C)NC(=O)COCc1cc(-c2ccc3c(c2)OCO3)on1 (stereo not drawn)	none
CCOC(=O)CN(C(=O)CNC(=O)c1ccco1)C(C(=O)NC1CCCCC1)c1cccnc1 (stereo not drawn)	none
COc1nnc(-c2ccc(N3CCCCC3)c(N)c2)c2ccccc12	tim10-1 inh 44, TIM10 inh 49 | tim10-1 conf 36 | TIM10 conf 40
Cc1noc(C)c1C(=O)Nc1cccc(S(=O)(=O)N2CCOCC2)c1	none (no result: SKKanGAS inh)
Cc1ccc(COc2ccc(Br)cc2/C=N/O)cc1	tim10-1 inh 51, TIM10 inh 46 | tim10-1 conf inactive | TIM10 conf inactive
